Results reported in the supplement of paper PMC10849652.
About 7,900 targets were measured; listed, in parts, are those with a hit and a random draw of the rest. About 0.6% of all pairs of compound and target were hits. Values without a mark were called inactive.

What was measured:
Assay in all cases: log2 fold change, soluble protein after heating vs DMSO (PISA); higher = thermal stabilisation; K562 cells, 10 uM, 30 min; active = over 0.2 and 3.5 SD of the protein, either way, in both replicates (recomputed)
[1] = compound: CS(=O)(=O)c1ccc(-c2cnc(N)c(C(=O)Nc3ccccc3)n2)cc1
Summary of the method: (§1)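 Values are thermal stability changes relative to control samples and are taken from duplicates. They are stated as log2 fold changes. Before quantification by TMTpro 16plex LC-MS/MS with equalised channel sums, K562 cells at 2×10^6 cells/mL were treated with 10 μM compound for 30 min, heated in aliquots for 3 min across 48°C-58°C, pooled, extracted in PBS with 0.5% NP-40 at 4°C, and centrifuged at 21,000xg for 90 min to give the soluble supernatant.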

[2] = compound: C[C@@H](Oc1cc(-c2cnn(C3CCNCC3)c2)cnc1N)c1c(Cl)ccc(F)c1Cl [crizotinib]
Summary of the method: as §1

[3] = compound: C[C@@H]1COCCN1C2=NC(=NC(=C2)C3(CC3)S(=O)(=O)C)C4=C5C=CNC5=CC=C4
Summary of the method: as §1

[4] = compound: C[C@H](C1=CC=C(C=C1)C(=O)NC2=C3C=CNC3=NC=C2)N
Summary of the method: as §1

[5] = compound: C[C@H](Nc1ncnc2nc[nH]c12)c1cc2cccc(Cl)c2c(=O)n1-c1ccccc1 [duvelisib]
Summary of the method: as §1

[6] = compound: Cc1cc(Nc2cc(CN3CCOCC3)c3nc(C)c(Cc4ccc(Cl)cc4F)n3n2)n[nH]1 [gandotinib]
Summary of the method: as §1

[7] = compound: Cc1cc(Nc2cc(N3CCN(C)CC3)nc(Sc3ccc(NC(=O)C4CC4)cc3)n2)n[nH]1 [tozasertib]
Summary of the method: as §1

[8] = compound: Cc1cc(SCc2sc(-c3ccc(C(F)(F)F)cc3)nc2C)ccc1OCC(=O)O
Summary of the method: as §1

[9] = compound: Cc1ccc(-n2nc(C(C)(C)C)cc2NC(=O)Nc2ccc(OCCN3CCOCC3)c3ccccc23)cc1 [doramapimod]
Summary of the method: as §1

[10] = compound: Cc1ccc(C(=O)N(CCCN)[C@@H](c2nc3cc(Cl)ccc3c(=O)n2Cc2ccccc2)C(C)C)cc1 [ispinesib]
Summary of the method: as §1

[11] = compound: Cc1ccc(NC(=O)c2ccc(CN3CC[C@H](N(C)C)C3)c(C(F)(F)F)c2)cc1Nc1nccc(-c2cncnc2)n1 [bafetinib]
Summary of the method: as §1

[12] = compound: Cc1cccc(CC(=O)N2CCc3c2ccc(-c2cn(C)c4ncnc(N)c24)c3F)n1
Summary of the method: as §1

[13] = compound: Cc1cn(-c2cc(NC(=O)c3ccc(C)c(Nc4nccc(-c5cccnc5)n4)c3)cc(C(F)(F)F)c2)cn1 [nilotinib]
Summary of the method: as §1

[14] = compound: Cc1nc(Nc2n[nH]c3c2CN(C(=O)N[C@H](CN(C)C)c2ccccc2)C3(C)C)c2sccc2n1
Summary of the method: as §1

[15] = compound: Cc1nc(Nc2ncc(C(=O)Nc3c(C)cccc3Cl)s2)cc(N2CCN(CCO)CC2)n1 [dasatinib]
Summary of the method: as §1

[16] = compound: Cc1ncc(-c2ccnc(Nc3ccc(S(C)(=O)=O)cc3)n2)n1C(C)C
Summary of the method: as §1

[17] = compound: Cn1cc(-c2ccc3c(c2)CCN3C(=O)Cc2cccc(C(F)(F)F)c2)c2c(N)ncnc21
Summary of the method: as §1

[18] = compound: Cn1cc(-c2ccc3nnc(C(F)(F)c4ccc5ncccc5c4)n3n2)cn1
Summary of the method: as §1

[19] = compound: Cn1cncc1[C@@](N)(c1ccc(Cl)cc1)c1ccc2c(c1)c(-c1cccc(Cl)c1)cc(=O)n2C [tipifarnib]
Summary of the method: as §1

[20] = compound: FC(F)(F)c1ccc(/C=C/c2nc(COc3ccc(CCCCn4ccnn4)cc3)co2)cc1 [mubritinib]
Summary of the method: as §1

UniProt Q9Y5B9, sequence (Q9Y5B9 whole entry, looked up): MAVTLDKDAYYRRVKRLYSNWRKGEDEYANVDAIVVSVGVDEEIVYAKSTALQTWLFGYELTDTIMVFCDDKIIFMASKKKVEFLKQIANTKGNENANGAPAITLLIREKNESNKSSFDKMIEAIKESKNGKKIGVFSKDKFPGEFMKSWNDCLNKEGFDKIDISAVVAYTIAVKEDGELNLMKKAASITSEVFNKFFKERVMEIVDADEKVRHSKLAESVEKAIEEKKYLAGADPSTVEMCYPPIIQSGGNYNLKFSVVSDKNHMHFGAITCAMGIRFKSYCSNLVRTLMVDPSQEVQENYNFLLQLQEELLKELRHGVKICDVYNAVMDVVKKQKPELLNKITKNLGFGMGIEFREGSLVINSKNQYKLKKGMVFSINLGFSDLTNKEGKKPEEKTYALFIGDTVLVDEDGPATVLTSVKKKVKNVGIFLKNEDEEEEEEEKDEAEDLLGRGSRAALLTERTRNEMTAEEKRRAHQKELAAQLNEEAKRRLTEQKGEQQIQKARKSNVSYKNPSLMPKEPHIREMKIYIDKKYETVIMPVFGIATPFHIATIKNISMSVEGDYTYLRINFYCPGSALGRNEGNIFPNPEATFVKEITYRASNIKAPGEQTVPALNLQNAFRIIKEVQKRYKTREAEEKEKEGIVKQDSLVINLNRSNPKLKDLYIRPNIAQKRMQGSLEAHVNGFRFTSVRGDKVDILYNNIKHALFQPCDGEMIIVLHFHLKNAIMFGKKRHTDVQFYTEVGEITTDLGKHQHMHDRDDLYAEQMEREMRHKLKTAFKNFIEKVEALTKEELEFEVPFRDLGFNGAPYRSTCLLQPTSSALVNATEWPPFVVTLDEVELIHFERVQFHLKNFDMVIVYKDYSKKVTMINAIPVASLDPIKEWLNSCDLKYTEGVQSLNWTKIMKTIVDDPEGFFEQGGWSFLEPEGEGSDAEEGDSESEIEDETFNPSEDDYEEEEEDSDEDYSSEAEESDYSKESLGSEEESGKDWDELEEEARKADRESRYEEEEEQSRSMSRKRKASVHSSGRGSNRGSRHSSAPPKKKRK
UniProt Q9Y4R8, sequence (Q9Y4R8 whole entry, looked up): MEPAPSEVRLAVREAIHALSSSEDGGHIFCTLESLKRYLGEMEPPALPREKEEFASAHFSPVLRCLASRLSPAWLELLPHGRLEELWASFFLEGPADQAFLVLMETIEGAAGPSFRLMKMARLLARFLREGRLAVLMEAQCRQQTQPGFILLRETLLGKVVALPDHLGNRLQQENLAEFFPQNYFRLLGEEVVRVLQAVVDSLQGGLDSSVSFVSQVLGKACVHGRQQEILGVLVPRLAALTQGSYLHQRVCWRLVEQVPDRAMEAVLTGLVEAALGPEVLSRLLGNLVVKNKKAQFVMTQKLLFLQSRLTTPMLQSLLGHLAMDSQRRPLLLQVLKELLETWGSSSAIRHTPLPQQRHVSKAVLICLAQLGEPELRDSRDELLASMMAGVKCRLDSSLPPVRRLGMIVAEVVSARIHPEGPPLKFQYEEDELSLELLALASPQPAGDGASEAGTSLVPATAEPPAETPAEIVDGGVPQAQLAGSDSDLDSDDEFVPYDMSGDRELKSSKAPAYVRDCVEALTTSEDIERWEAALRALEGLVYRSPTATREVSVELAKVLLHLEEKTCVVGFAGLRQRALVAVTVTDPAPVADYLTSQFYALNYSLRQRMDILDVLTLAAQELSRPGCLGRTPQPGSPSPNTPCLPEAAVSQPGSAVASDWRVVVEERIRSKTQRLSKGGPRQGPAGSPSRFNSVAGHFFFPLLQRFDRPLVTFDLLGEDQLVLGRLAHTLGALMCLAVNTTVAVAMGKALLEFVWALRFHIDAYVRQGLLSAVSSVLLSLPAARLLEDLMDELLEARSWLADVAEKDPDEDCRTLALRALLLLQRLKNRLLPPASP
UniProt Q96CW6, sequence (Q96CW6 whole entry, looked up): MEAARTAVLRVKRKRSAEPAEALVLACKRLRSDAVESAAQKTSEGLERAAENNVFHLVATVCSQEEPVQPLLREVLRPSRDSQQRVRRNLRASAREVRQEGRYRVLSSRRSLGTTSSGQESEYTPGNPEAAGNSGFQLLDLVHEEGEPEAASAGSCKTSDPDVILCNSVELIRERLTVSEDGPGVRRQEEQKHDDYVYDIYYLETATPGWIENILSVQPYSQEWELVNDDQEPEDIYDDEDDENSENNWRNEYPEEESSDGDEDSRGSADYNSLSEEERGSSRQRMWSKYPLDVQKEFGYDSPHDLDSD
UniProt Q969Z0, sequence (Q969Z0 whole entry, looked up): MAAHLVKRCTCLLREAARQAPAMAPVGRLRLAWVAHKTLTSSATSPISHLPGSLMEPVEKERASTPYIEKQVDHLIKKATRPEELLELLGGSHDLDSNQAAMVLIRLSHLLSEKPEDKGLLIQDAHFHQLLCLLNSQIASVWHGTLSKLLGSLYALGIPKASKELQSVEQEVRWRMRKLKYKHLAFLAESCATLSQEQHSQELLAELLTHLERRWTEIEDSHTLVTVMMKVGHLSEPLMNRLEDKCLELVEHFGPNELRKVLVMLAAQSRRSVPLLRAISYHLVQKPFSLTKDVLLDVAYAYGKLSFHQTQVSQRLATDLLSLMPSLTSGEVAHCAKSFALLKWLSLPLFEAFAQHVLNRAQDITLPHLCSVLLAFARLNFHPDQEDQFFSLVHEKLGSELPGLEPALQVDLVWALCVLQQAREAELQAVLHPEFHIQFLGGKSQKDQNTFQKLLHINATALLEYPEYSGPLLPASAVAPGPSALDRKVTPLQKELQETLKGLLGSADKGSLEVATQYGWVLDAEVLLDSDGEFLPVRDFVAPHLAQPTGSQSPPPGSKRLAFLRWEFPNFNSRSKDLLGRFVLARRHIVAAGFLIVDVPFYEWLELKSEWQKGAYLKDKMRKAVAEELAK
UniProt Q9Y5X1, sequence (Q9Y5X1 whole entry, looked up): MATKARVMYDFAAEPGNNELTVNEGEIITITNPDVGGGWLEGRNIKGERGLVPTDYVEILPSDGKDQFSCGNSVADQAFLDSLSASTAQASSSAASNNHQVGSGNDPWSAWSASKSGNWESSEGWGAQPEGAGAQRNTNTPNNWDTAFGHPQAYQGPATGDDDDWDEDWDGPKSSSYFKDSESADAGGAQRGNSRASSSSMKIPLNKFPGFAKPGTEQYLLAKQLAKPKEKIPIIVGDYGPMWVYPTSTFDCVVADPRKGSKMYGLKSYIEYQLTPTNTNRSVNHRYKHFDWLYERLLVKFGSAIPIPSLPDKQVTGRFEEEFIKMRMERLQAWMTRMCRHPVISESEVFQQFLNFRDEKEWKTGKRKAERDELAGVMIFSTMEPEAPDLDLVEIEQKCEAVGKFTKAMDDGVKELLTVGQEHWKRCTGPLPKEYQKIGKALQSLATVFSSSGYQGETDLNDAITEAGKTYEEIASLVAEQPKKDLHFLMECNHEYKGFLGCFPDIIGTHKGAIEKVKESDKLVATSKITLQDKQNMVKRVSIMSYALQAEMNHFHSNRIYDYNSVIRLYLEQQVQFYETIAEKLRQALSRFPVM
UniProt Q9Y5L4, sequence (Q9Y5L4 whole entry, looked up): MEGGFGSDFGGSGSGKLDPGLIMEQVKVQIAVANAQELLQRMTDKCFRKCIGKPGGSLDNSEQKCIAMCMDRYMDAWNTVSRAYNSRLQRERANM
UniProt Q96CQ1, sequence (Q96CQ1 whole entry, looked up): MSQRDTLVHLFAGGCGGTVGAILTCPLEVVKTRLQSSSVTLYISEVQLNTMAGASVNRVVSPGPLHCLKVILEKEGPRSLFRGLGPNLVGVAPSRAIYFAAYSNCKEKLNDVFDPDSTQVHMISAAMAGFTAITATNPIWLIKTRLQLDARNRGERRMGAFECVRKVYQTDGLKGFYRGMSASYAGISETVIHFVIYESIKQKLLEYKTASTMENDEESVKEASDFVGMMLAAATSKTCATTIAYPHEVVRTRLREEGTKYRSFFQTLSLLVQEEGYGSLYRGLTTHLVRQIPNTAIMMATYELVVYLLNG
UniProt Q9BVV7, sequence (Q9BVV7 whole entry, looked up): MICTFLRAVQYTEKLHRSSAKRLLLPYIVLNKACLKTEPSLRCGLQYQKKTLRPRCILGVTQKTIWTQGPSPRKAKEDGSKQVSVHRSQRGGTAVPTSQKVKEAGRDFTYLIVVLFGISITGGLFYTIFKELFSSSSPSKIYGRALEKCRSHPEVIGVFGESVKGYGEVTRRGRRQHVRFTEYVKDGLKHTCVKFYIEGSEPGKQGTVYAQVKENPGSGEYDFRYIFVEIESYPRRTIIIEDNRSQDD
UniProt P15907, sequence (P15907 whole entry, looked up): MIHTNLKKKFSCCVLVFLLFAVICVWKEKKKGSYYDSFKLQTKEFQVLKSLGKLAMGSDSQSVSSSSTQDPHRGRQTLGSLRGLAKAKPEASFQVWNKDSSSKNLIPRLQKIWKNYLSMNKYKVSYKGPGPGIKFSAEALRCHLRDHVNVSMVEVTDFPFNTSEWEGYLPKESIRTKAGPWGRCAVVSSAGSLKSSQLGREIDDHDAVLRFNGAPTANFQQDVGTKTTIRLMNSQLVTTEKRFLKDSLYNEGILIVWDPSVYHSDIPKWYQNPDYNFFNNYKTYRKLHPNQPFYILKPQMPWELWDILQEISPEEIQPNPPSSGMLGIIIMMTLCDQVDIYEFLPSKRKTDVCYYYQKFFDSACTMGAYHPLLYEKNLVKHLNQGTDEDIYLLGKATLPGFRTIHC
UniProt P04183, sequence (P04183 whole entry, looked up): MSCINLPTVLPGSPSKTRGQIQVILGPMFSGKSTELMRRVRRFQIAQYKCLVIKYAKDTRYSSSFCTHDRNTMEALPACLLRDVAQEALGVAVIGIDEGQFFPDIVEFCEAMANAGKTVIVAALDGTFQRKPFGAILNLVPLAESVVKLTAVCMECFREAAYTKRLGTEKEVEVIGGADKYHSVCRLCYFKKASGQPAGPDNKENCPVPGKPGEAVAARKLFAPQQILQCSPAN
UniProt Q01130, sequence (Q01130 whole entry, looked up): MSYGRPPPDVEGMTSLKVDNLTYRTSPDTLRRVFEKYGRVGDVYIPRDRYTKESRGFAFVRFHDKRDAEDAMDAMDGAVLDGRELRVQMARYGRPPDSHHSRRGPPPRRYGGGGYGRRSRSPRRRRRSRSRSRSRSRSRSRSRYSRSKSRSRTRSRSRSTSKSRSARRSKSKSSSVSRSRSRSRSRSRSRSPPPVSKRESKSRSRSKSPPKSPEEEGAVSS

Row | Target | log2 fold change [1] | log2 fold change [2] | log2 fold change [3] | log2 fold change [4] | log2 fold change [5] | log2 fold change [6] | log2 fold change [7] | log2 fold change [8] | log2 fold change [9] | log2 fold change [10] | log2 fold change [11] | log2 fold change [12] | log2 fold change [13] | log2 fold change [14] | log2 fold change [15] | log2 fold change [16] | log2 fold change [17] | log2 fold change [18] | log2 fold change [19] | log2 fold change [20]
1 | SRPRA (UniProt P08240) | 0.066 | 0.036 | 0.061 | 0.01 | 0.036 | -0.042 | -0.009 | 0.063 | -0.044 | 0.045 | 0.143 | 0.138 | 0.066 | 0.04 | -0.105 | 0.123 | 0.054 | -0.037 | -0.141 | 0.227 (active)
2 | TELO2 (UniProt Q9Y4R8) | -0.022 | -0.055 | 0.013 | 0.233 | -0.055 | -0.198 | 0.013 | 0.176 | 0.094 | -0.136 | 0.069 | 0.158 | -0.023 | -0.041 | -0.039 | 0.039 | -0.058 | 0.046 | -0.185 | 0.103
3 | TIMM13 (UniProt Q9Y5L4) | -0.047 | 0.051 | 0.151 | -0.115 | 0.079 | -0.002 | 0.038 | 0.006 | 0.039 | 0.12 | 0.086 | 0.156 | 0.018 | -0.017 | 0 | 0.035 | 0.07 | -0.003 | -0.111 | 0.005
4 | SUOX (UniProt P51687) | 0.016 | 0.076 | 0.098 | 0.001 | -0.026 | 0.063 | 0.003 | -0.075 | -0.338 | -0.034 | -0.084 | -0.181 | 0.063 | 0.013 | 0 | -0.066 | -0.015 | 0.063 | 0.019 | 0.032
5 | SUPT16H (UniProt Q9Y5B9) | 0.138 | -0.062 | 0.251 | -0.093 | 0.084 | -0.024 | 0.234 | 0.248 | -0.047 | 0.028 | 0.006 | 0.049 | 0.011 | -0.088 | -0.269 | -0.103 | 0.073 | 0.108 | -0.088 | 0.047
6 | TIMM21 (UniProt Q9BVV7) | 0.02 | -0.01 | 0.042 | -0.029 | 0.009 | 0.04 | 0.017 | 0.033 | 0.02 | -0.229 | -0.149 | 0.058 | -0.011 | -0.014 | 0.011 | -0.003 | 0.025 | 0.074 | 0.055 | -0.011
7 | TK1 (UniProt P04183) | -0.046 | 0.011 | -0.008 | -0.097 | 0.004 | -0.055 | -0.032 | -0.03 | -0.013 | 0.017 | -0.04 | -0.028 | -0.002 | 0.028 | 0.032 | -0.036 | 0.015 | 0 | 0 | 0.056
8 | TBRG4 (UniProt Q969Z0) | -0.041 | -0.676 (active) | 0.137 | -0.005 | 0.066 | -0.364 | 0.04 | 0.174 | -0.081 | -0.254 | -0.137 | -0.035 | -0.027 | -0.291 | -0.513 | 0.006 | 0.095 | 0.003 | -0.317 | -0.277
9 | TM9SF2 (UniProt Q99805) | 0.056 | -0.754 (active) | -0.017 | -0.049 | 0.064 | 0.008 | 0.028 | 0 | 0.007 | -0.089 | -0.056 | 0.008 | 0.025 | -0.072 | -0.013 | 0.041 | 0.023 | 0.036 | 0.009 | -0.006
10 | SUCLA2 (UniProt Q9P2R7) | 0.034 | 0.001 | 0.087 | -0.011 | 0.04 | -0.058 | -0.043 | 0.012 | 0.003 | -0.064 | 0 | -0.065 | -0.098 | 0.057 | -0.149 | -0.04 | 0.005 | 0.038 | -0.01 | -0.697 (active)
11 | ST6GAL1 (UniProt P15907) | -0.064 | -0.189 | -0.005 | 0.037 | 0.073 | 0.014 | 0.001 | 0.018 | 0.083 | 0.002 | 0.001 | 0.029 | 0.168 | -0.048 | 0.131 | -0.001 | 0.007 | -0.02 | 0.128 | -0.023
12 | SRSF2 (UniProt Q01130) | 0.005 | 0.023 | -0.107 | 0.006 | 0.013 | 0.092 | -0.037 | -0.006 | -0.033 | -0.036 | 0.02 | -0.062 | 0.007 | -0.541 (active) | 0.074 | 0.034 | -0.058 | 0 | 0.085 | -0.011
13 | SLC7A6OS (UniProt Q96CW6) | 0.047 | -0.04 | 0.004 | -0.133 | 0.047 | -0.081 | 0.028 | -0.049 | 0.214 | 0.077 | -0.062 | 0.15 | -0.019 | -0.035 | 0.004 | -0.031 | 0.026 | -0.13 | 0.06 | 0.058
14 | SLC25A36 (UniProt Q96CQ1) | 0.016 | 0.067 | -0.061 | -0.011 | 0.195 | 0.313 | -0.059 | -0.089 | -0.027 | -0.021 | -0.049 | -0.003 | -0.01 | 0.182 | -0.136 | -0.138 | 0.033 | -0.004 | -0.075 | -0.078
15 | SNX9 (UniProt Q9Y5X1) | 0.013 | -0.077 | -0.009 | 0.003 | -0.039 | -0.054 | -0.015 | 0.115 | -0.009 | -0.074 | -0.015 | 0.03 | -0.06 | -0.064 | -0.131 | 0.006 | -0.023 | -0.008 | -0.013 | 0.009
16 | THADA (UniProt Q6YHU6) | 0.01 | -0.168 | 0.05 | 0.018 | 0.046 | -0.239 (active) | -0.052 | 0.083 | 0.001 | -0.133 | 0 | 0.027 | -0.068 | 0.045 | -0.15 | -0.028 | 0.098 | 0.055 | -0.1 | 0.123
